Each structure is given as a SMILES string. This is part of a sample that, as a whole, favours compounds with a hit. Of some 83,000 tested, about 20% had one in any assay.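 In brief: 96-well plates, 48 h treatment, single concentration, percent growth endpoint.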 Values without a mark were called inactive. The source made the active and inactive calls. The calls were made as follows: active = growth percent below 10; inactive = the rest.

One assay has as its system NCI-H522 lung. The assay is described as follows: NCI-60 one-dose screen, 48 h (100 = growth as untreated, 0 = no growth, -100 = all killed). The note with it: 10 µM unless noted.
`O=C(c1ccc(Cl)cc1)C1[C@H](c2ccccc2Cl)[C@@H](c2ccccc2)NC12C(=O)Nc1ccc(Br)cc12` (stereo not given in full): the growth is -73.4% (active).
Regarding `Cc1cccc(-c2ccccc2Oc2ccc3nnc(Cl)n3n2)c1`, the growth was 102%.
On to `CCC1(OC(=O)c2ccccc2SSCCOC(=O)CCCCC2SCC3NC(=O)NC32)C(=O)OCc2c1cc1n(c2=O)Cc2cc3ccccc3nc2-1` (stereo not given), for which the growth is 42.3%.
As to `COc1ccc(/C=C/c2nc3ccccc3n3c(-c4cccc([N+](=O)[O-])c4)nnc23)cc1`, the growth is -72.7% (active).
For `Cc1ccc(C(=O)Nc2cc(-c3ccncc3)cc(C(F)(F)F)c2)cc1C#Cc1cnc2cccnn12`, the growth was 33.1%.
As for `COc1ccc(N=Nc2c(N)nn3c(N)c(C#N)c(-c4ccccc4)nc23)cc1`, the growth is -4.5% (active).
`N#Cc1ccc(C(=O)NNC(=O)CSc2nc3sc4c(c3c(=O)n2-c2ccc(Cl)cc2)CCCC4)cc1`: the growth was 61.5%.
`CCCCCCCCc1ccc(C(=O)Nc2cccc(O)c2)cc1`: the growth is 23%.
The same measure, in the same setting: the value for `COc1ccc(/C=C/C(=O)c2ccc(OC)c(S(N)(=O)=O)c2)c(C(F)(F)F)c1` was 9.43% (active); that for `C#CCN(C)CCCOc1ccc(N(CC)C(=O)c2cc(C(C)C)c(O)cc2O)cc1Cl` was -14.9% (active); that for `CC1=C(C(=O)OCc2ccccc2)C(c2ccc(N(C)C)cc2)n2c(nc3ccccc32)N1` (stereo not given) was 8.11% (active).
In the case of `Cc1ccc(C2CC(c3ccc(NC(=O)Nc4ccccc4)cc3)=NN2c2ccc(S(N)(=O)=O)cc2)cc1` (stereo not given), the growth was -84% (active).

The subject of another assay is A549/ATCC NSCLC. The assay is described as above. The note with it: 10 µM unless noted.
Consider `Cc1ccc(C(=O)Nc2cc(-n3cnc(F)c3)cc(C(F)(F)F)c2)cc1C#Cc1cnc2cccnn12`, for which the growth is 66.5%.
Turning to `O=C(N/N=C/c1ccc(-c2cccc([N+](=O)[O-])c2)s1)c1[nH]c2ccc(Br)cc2c1-c1ccccc1`, the growth is 91.4%.
In the case of `Nc1cc2ccccc2c(=O)n1NC(=O)c1ccccc1`, the growth is 103%.
As for `C[C@@H]1[C@H]2C[C@@H](C[C@H]1NCc1nc3ccccc3n1C1CCCCCC1)C2(C)C`, the growth was 71.8%.
Take `COc1cc2cc(C(=O)N3C[C@@H](CCl)c4c3cc(OC(=O)N(CCC(=O)N3CCN(C)CC3)[C@H]3CCSSC3)c3ccccc43)[nH]c2c(OC)c1OC`: the growth was -37.3% (active).
`Cc1cn(-c2cc(NC(=O)c3ccc(C)c(-n4cc(-c5cnc6cccnn56)nn4)c3)cc(C(F)(F)F)c2)cn1`: the growth is 94.3%.
As to `Cn1cc(-c2cc(N)n3nc(-c4c[nH]c5ccc(F)cc45)cc3n2)c2cccnc21`, the growth was -87.1% (active).
Take `FC(F)(F)c1cc2c(Cl)ncnc2n1CCN1CCOCC1`: the growth is 92.3%.
Regarding `CCOC(=O)/C(F)=C/C1CC1C1CCN(C(=O)OC(C)(C)C)CC1` (stereo not given), the growth is 78.4%.
On to `O=C(Nc1ccc(-c2ccc3c(c2)NC(=O)/C3=C\c2ccc[nH]2)cc1)Nc1cccc(Cl)c1`, for which the growth is -3.34% (active).
With `O=Cc1cncc(-c2ccc3ncnc(N4CCc5cc(F)c(Cl)cc54)c3c2)c1`, the growth is 21.6%.
As for `Fc1ccc(F)c(CNc2nc(SCCN3CCOCC3)nc3c2cnn3CC(Cl)c2ccc(Br)cc2)c1` (stereo not given), the growth was 20.9%.
Take `Cc1nc(N)ncc1-c1ccc2ncnc(N3CCc4cc(F)c(Cl)cc43)c2c1`: the growth is 56.2%.
In the case of `O=C(Cn1c(/C=C/c2ccc([N+](=O)[O-])cc2)nc2ccccc2c1=O)Nc1ccccc1`, the growth was 75.7%.
For `Nc1nc2cc(-c3ccc4ncnc(NCc5ccccc5)c4c3)ccc2o1`, the growth was 11.4%.
Regarding `COc1ccc(-c2nc3ccc(-c4nnc(SCc5ccccc5)o4)cc3[nH]2)cc1`, the growth was -5.6% (active).
Turning to `O=C(OCCOCCO)N(c1cccc(Br)c1)c1nc(SCCN2CCOCC2)nc2c1cnn2CC(Cl)c1ccc(Br)cc1` (stereo not given), the growth was 15.2%.
For the molecule `Oc1ccc(Cl)c(Nc2nc(SCCN3CCOCC3)nc3c2cnn3CC(Cl)c2ccc(Br)cc2)c1` (stereo not given), the growth is 12%.
As to `O=C1/C(=C/C=C/c2ccco2)SC(=S)N1CC(=S)C1C=CS(=O)(=O)C1` (stereo not given), the growth was 47.7%.
For `COC(=O)c1cc(C(=O)CBr)n2c1ccc1c3ccccc3ccc12`, the growth is 31.3%.
Take `Cc1ccc(-c2cc(C(=O)N=Nc3c(O)[nH]c4ccc(F)cc34)c3ccccc3n2)cc1`: the growth was 11.2%.
As to `Nc1cc(-c2c[nH]c3ccc(F)cc23)nc2cc(-c3c[nH]c4ccccc34)nn12`, the growth is 9.83% (active).
On to `COc1cc(NC(=O)CSc2nnc(-c3ccc(-c4nc5ccc(Cl)cc5[nH]4)cc3)o2)cc(OC)c1OC`, for which the growth was 70.5%.
The same measure, in the same setting: the value for `COc1ccc(C(=O)NNC(=O)CSc2nc3sc4c(c3c(=O)n2-c2ccc(Cl)cc2)CCCC4)cc1` was 86.7%.
Regarding `CN(CCSSCCN1CCOCC1)C(=O)Oc1cc2c(c3ccccc13)[C@H](CCl)CN2C(=O)c1cc2cc(OCCCN3CCC3)ccc2[nH]1`, the growth is -45.8% (active).
Regarding `O=C(Cc1c(-c2ccccc2[N+](=O)[O-])n(-c2ncnc3c2c(-c2ccccc2)c(-c2ccccc2)n3Cc2ccccc2)[nH]c1=O)c1ccc(Cl)c(Cl)c1`, the growth is 25.6%.
As for `O=C(c1ccc(Cl)cc1)C1[C@H](c2ccccc2Cl)[C@@H](c2ccccc2)NC12C(=O)Nc1ccc(Br)cc12` (stereo not given in full), the growth is -41.7% (active).
On the same count and under the same terms, the same measure for `Cc1cccc(-c2ccccc2Oc2ccc3nnc(Cl)n3n2)c1`: 98.7%.
Turning to `CCC1(OC(=O)c2ccccc2SSCCOC(=O)CCCCC2SCC3NC(=O)NC32)C(=O)OCc2c1cc1n(c2=O)Cc2cc3ccccc3nc2-1` (stereo not given), the growth was 47%.
Consider `COc1ccc(/C=C/c2nc3ccccc3n3c(-c4cccc([N+](=O)[O-])c4)nnc23)cc1`, for which the growth was -4.88% (active).
In the case of `Cc1ccc(C(=O)Nc2cc(-c3ccncc3)cc(C(F)(F)F)c2)cc1C#Cc1cnc2cccnn12`, the growth is 48.6%.
Regarding `COc1ccc(N=Nc2c(N)nn3c(N)c(C#N)c(-c4ccccc4)nc23)cc1`, the growth is 53.1%.
In the case of `N#Cc1ccc(C(=O)NNC(=O)CSc2nc3sc4c(c3c(=O)n2-c2ccc(Cl)cc2)CCCC4)cc1`, the growth is 61.9%.
Consider `CCCCCCCCc1ccc(C(=O)Nc2cccc(O)c2)cc1`, for which the growth was 90.3%.
In the case of `COc1ccc(/C=C/C(=O)c2ccc(OC)c(S(N)(=O)=O)c2)c(C(F)(F)F)c1`, the growth was 10.6%.
For the molecule `C#CCN(C)CCCOc1ccc(N(CC)C(=O)c2cc(C(C)C)c(O)cc2O)cc1Cl`, the growth was 15.9%.
Turning to `CC1=C(C(=O)OCc2ccccc2)C(c2ccc(N(C)C)cc2)n2c(nc3ccccc32)N1` (stereo not given), the growth was 94.9%.
Consider `Cc1ccc(C2CC(c3ccc(NC(=O)Nc4ccccc4)cc3)=NN2c2ccc(S(N)(=O)=O)cc2)cc1` (stereo not given), for which the growth was -61.4% (active).

Source of the values: PubChem BioAssay (NCI).
